Our source for the outcome values is PubChem BioAssay AID493049 (Broad Institute, 2011).

Entries with a potency or affinity are not part of this list. Activity calls are given as the source filed them.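 How the source made its calls: active means viability loss with half-max dose at or under ten times the top valid dose tested; inconclusive means flat 30 to 70% loss, or poor curve fit; inactive means flat within 30%, weak potency, or gain.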

The assay in a line: viability loss in HRASV12 DRD fibroblasts, dose response, cell-based, DRD BJ fibroblasts, dry powder (AID 493049). To be noted: DRD engineered BJ fibroblasts (HRASV12) viability, Alamar Blue, 48 h; series mostly up to 45 µM.
Consider `O=C(c1[nH]ncc1[N+](=O)[O-])N1CCN(C(c2ccccc2)c2ccccc2)CC1`, for which the result was inactive. For `COCC(=O)N(c1ccc(OC)c(Cl)c1)C(C(=O)NCCc1ccccc1)c1cccs1` (stereo unspecified), the outcome was inactive. `COc1ccc(N(C(=O)CO)C(C(=O)NCCc2ccccc2)c2cccs2)cc1Cl` (stereo unspecified): the molecule was called inactive.

On to `COc1ccc(N(C(=O)CSc2ncccn2)C(C(=O)NCCc2ccccc2)c2cccs2)cc1Cl` (stereo unspecified), for which the call was inactive. In the case of `COc1ccc(N(C(=O)[C@@H](C)Cl)C(C(=O)NCCc2ccccc2)c2cccs2)cc1Cl` (stereo partly specified), the molecule was classed as inactive.

On to `CCC(=O)N(c1ccc(OC)c(Cl)c1)C(C(=O)NCCc1ccccc1)c1cccs1` (stereo unspecified), for which the molecule was called inactive.
